The campaign covered roughly 340,000 compounds. About 270 (0.079%) were called active. This is one part of a sample in which actives are shown more often than they occur.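 The calls were made as follows: active = activation above a cutoff set at the mean over all compounds plus 3 SD (cut at about 18% in these data); inactive = the rest.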
Target: cAMP-dependent protein kinase catalytic subunit beta (Homo sapiens) + cAMP-dependent protein kinase type II-beta regulatory subunit (Homo sapiens) (UniProt P22694+P31323)
Sequence (P31323 whole entry, looked up, other chains not shown): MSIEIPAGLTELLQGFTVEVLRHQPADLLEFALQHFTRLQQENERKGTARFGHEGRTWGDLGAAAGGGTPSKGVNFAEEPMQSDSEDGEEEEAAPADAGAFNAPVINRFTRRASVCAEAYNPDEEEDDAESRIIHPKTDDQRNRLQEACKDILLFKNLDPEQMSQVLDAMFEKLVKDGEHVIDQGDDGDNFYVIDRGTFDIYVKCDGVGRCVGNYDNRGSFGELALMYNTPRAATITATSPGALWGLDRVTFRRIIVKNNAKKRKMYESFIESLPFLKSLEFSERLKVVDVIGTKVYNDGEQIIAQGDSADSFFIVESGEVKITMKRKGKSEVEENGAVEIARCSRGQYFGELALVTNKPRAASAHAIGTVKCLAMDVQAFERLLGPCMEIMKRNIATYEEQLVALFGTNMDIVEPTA
Test: compounds dissociating PKAc from R2B subunit – biochemical, fluorescence polarization, Cy5-IP20, human, primary screen (AID 504700);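 also: higher means more holoenzyme dissociation and a rise in polarization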
Details: PKA-R2B holoenzyme dissociation, at 11.4 µM, hits give high values, 0% DMSO only, 100% 113 µM cGMP, R2B truncated from residue 108, S112A mutant

SMILES | activation
COC(=O)c1ccccc1N=NNc1ccc([N+](=O)[O-])cc1 | 7.66% (inactive)
O=C(Nc1ccc2c(c1)[C@@H]1C[C@@H](CC(=O)N3CCCCC3)O[C@@H](CO)[C@@H]1O2)NC1CCCCC1 | -11.6% (inactive)
CCOC(=O)c1cc(-c2sc(NC(=O)c3ccccc3)nc2C)n(CCO)n1 | -2.07% (inactive)
N#CC1(Nc2ccc3c4c(cccc24)CC3)CCCCC1 | -2.43% (inactive)
COc1cc(C(=O)N2CCOC23CCN(Cc2ccccc2)CC3)cc(OC)c1OC | 5.01% (inactive)
O=C(COC(=O)c1ccc(S(=O)(=O)N2CCCCCC2)cc1)Nc1ccccc1C(F)(F)F | -16.8% (inactive)
CSc1ncnc2c1ncn2CCCNCc1cccs1 | 2.56% (inactive)
COc1ccc(Cn2c(=O)oc3ccccc32)cc1 | -4.8% (inactive)
O=C(CNC(=O)c1ccccc1)NCC(=O)OCc1ccc(Cl)cc1 | -2.62% (inactive)
O=S1(=O)CCN(Cc2ccccc2)CC1 | -1.42% (inactive)
CC1CCN(c2ccc3c(c2)S(=O)(=O)c2cc(C(=O)O)ccc2C3=O)CC1 | -8.29% (inactive)
O=C(NCc1ccccc1)C1CNCC(C(=O)NCc2ccccc2)C1 (stereo not drawn) | 9% (inactive)
C[C@@H]1CN([C@@H](C)CO)C(=O)c2cc(Br)cnc2O[C@H]1CN(C)Cc1ccc(-c2ccccc2)cc1 | 1.42% (inactive)
Cc1ccc(C(=O)N[C@H](C(=O)N2CCN(c3ncccn3)CC2)C(C)C)cc1 | -3.29% (inactive)
COc1ccc(C(C)(C)C)cc1NC(=O)CN(C)C1=NS(=O)(=O)c2ccccc21 | -0.8% (inactive)
O=C(C[C@H]1C[C@@H]2c3cc(NC(=O)C4CCC4)ccc3O[C@@H]2[C@H](CO)O1)NC1CCCCC1 | -4.88% (inactive)
Cc1cc(=O)c2ccc(NC(=O)c3ccccc3)cc2[nH]1 | 0.43% (inactive)
CCc1cccc(CC)c1N1C(=O)CC(Sc2ccccc2N)C1=O (stereo not drawn) | 3.56% (inactive)
O=C(OCc1ccccc1)N1CCC2CC1c1cc(N3CCN(S(=O)(=O)c4cc(Cl)cc(Cl)c4)CC3)ccc12 (stereo not drawn) | -12.1% (inactive)
Cc1cc(C)n2nc(C(=O)N3CCN(Cc4ccc5c(c4)OCO5)CC3)nc2n1 | -11.3% (inactive)
COc1cccc(OC)c1C(=O)N1CCN(Cc2ccccc2F)CC1 | -3.43% (inactive)

SMILES | activation
O=C(O)C1=C(C(=O)O)C2CCC1C2 | 19.1% (active)
COCCCn1c(=O)/c(=C/c2ccccc2OC(C)C)s/c1=C(\C#N)C(=O)Nc1ccc(C(=O)O)cc1 | 0.06% (inactive)
Cc1cc(/C=C2/SC(=O)N(CC(=O)N3CCCC3)C2=O)c(C)n1C | 2.6% (inactive)
CCN(CC)C(=O)C1=C(C)N(Cc2ccc(F)cc2)C(=O)C(CC(=O)NCc2cccc3ccccc23)C1 (stereo not drawn) | 1.37% (inactive)
CCC(C)(C)NC(=O)CN(C(=O)CCC(=O)Nc1nccs1)c1ccc2c(c1)OCO2 | 6.11% (inactive)
C[C@H]1CN([C@@H](C)CO)C(=O)CCCn2cc(nn2)CO[C@@H]1CN(C)S(=O)(=O)c1ccc(-c2ccccc2)cc1 | -2.02% (inactive)
NC(=O)C1CCN(C(=O)c2ccc(C(F)(F)F)cc2)CC1 | -0.72% (inactive)
Cc1ccc(-c2ccc(CN3C(C)C(=O)N(Cc4cn(CCC5OCCCO5)nn4)CCS3(=O)=O)cc2)cc1 (stereo not drawn) | -0.73% (inactive)
O[C@H]1C[C@H](c2ccc(Cl)cc2)N(Cc2cccs2)C[C@@H]1n1cc(C2CC2)nn1 | -5.34% (inactive)
O=C(OCc1cn([C@@H]2C[C@H](c3ccc(Cl)cc3)N(Cc3cccs3)C[C@H]2O)nn1)c1ccccc1 | -14.6% (inactive)
CN1OC[C@@H]2CN(C(=O)c3ccc(-c4ccccc4)cc3)[C@H](c3ccc(-c4cccc(F)c4)cc3)C[C@@H]21 | -8.75% (inactive)
C=CCOc1ccccc1CNn1c(C)n[nH]c1=S | 10.7% (inactive)
O=C(c1cccs1)N1C[C@H](n2cc(C3CC3)nn2)[C@@H](O)C[C@@H]1c1ccccc1 | 5.94% (inactive)
COc1ccc(NC(=O)N(C)C[C@H]2Oc3ncc(C#C[C@@H](C)O)cc3C(=O)N([C@H](C)CO)C[C@H]2C)cc1 | 2.12% (inactive)
C[C@H]1CN([C@@H](C)CO)S(=O)(=O)c2ccc(-c3cccc(F)c3)cc2O[C@@H]1CN(C)C | -5.98% (inactive)
Cc1c(NC(=O)COC(=O)/C=C/c2cccc(F)c2)c(=O)n(-c2ccccc2)n1C | -14.1% (inactive)
CCCCN1C[C@H](c2ccc(Br)cc2)[C@@H](CC(=O)Nc2ccc(Br)cc2)C1=O | 2.46% (inactive)
COc1ccc([N+](=O)[O-])cc1C1NN=C(c2cccc3ccccc23)S1 (stereo not drawn) | 20.8% (active)
CC(C)CCOc1ccc(C(=O)Nc2cc(S(=O)(=O)N3CCOCC3)ccc2N2CCOCC2)cc1 | -1.72% (inactive)
C[C@@H]1CN([C@@H](C)CO)C(=O)CCCn2nncc2CO[C@H]1CN(C)C(=O)Nc1ccc(C(F)(F)F)cc1 | -17.1% (inactive)
C[C@H]1CN([C@@H](C)CO)C(=O)c2cc(Br)cnc2O[C@H]1CN(C)S(=O)(=O)c1cccs1 | -1.49% (inactive)

SMILES | activation
COC(=O)C(Cc1c[nH]c2ccccc12)NC(=O)CCNC(=O)c1ccco1 (stereo not drawn) | 7.88% (inactive)
CC1=C(C(=O)N2CCOCC2)CC(CC(=O)NCc2ccco2)C(=O)N1Cc1ccc(F)cc1 (stereo not drawn) | -2.68% (inactive)
CCOC(=O)c1c(C)[nH]c(C)c1C(=O)COC(=O)/C=C/c1cccc([N+](=O)[O-])c1 | -7.22% (inactive)
COc1ccc(C(=O)CSc2nnc(NC(=O)C3CC(=O)N(c4cccc(OC)c4)C3)s2)cc1 (stereo not drawn) | -12.2% (inactive)
CN(c1ccccc1)S(=O)(=O)c1ccc(C(=O)NCc2cccnc2)cc1 | -3.42% (inactive)
Cc1sc2ncnc(SCC(=O)NC3CCS(=O)(=O)C3)c2c1C (stereo not drawn) | -9.19% (inactive)
O=C(O)C1CCCN1c1nc(Cl)ccc1[N+](=O)[O-] (stereo not drawn) | 5.76% (inactive)
C[C@H]1CN([C@@H](C)CO)C(=O)c2cc(C3=CCCCC3)cnc2O[C@@H]1CN(C)C(=O)Cc1ccccc1 | 4.23% (inactive)
C[C@H]1Cn2cnc(C(=O)N[C@@H](Cc3c[nH]c4ccccc34)C(=O)OC(C)(C)C)c2C(=O)N1 | -2.27% (inactive)
CCCc1c(C)nc2scc(-c3ccc(Cl)cc3)n2c1=O | -2.72% (inactive)
CC(C)C1CCN(C(=O)C2CCC(=O)N(C3CCCCCC3)C2)CC1 (stereo not drawn) | -0.9% (inactive)
CCC(Oc1ccccc1)C(=O)OCC(=O)Nc1c(C)nn(-c2ccccc2)c1C (stereo not drawn) | -5.13% (inactive)
CCOc1ccc(S(=O)(=O)NCCC(=O)NNC(=O)c2ccc(F)cc2)cc1 | -0.05% (inactive)
COc1ccccc1-n1c(SCC(=O)Nc2ccc(Cl)cc2)nc(O)c(Cc2ccccc2)c1=O | 0.18% (inactive)
O=C(N=C1SC2CS(=O)(=O)CC2N1Cc1ccccc1)c1ccccc1 (stereo not drawn) | 1.79% (inactive)
Cc1ccccc1-c1ccc2c(c1)O[C@@H](CN(C)Cc1ccc(C(=O)O)cc1)[C@@H](C)CN([C@H](C)CO)S2(=O)=O | 1.68% (inactive)
COc1ccc(-n2c(-c3ccc(Cl)cc3)n[nH]c2=S)c(OC)c1 | 13% (inactive)
Cc1cc(C)c2cc(C#N)c(N3CCNCC3)nc2c1 | 5.23% (inactive)
CC(=O)NC(Cc1ccc(F)c(F)c1)C(=O)NC1CCN(C(=O)c2ccc(C)cc2)CC1 (stereo not drawn) | -1.79% (inactive)
COc1ccc(NC2CCCN(C(=O)c3ccccc3-c3ncc[nH]3)C2)cc1 (stereo not drawn) | -6.86% (inactive)
COc1ccc(CC(NC(C)=O)C(=O)NC2CCN(C(=O)c3ccc(Cl)cc3)CC2)cc1 (stereo not drawn) | 19.4% (active)

SMILES | activation
Cc1cccc(C)c1NC(=O)CNC(=O)c1ccc(N2CCOCC2)c([N+](=O)[O-])c1 | -5.41% (inactive)
O=C(CC(CC(=O)c1ccccc1)c1ccco1)c1ccccc1 | -2.04% (inactive)
CC(C)[C@H](NC(=O)c1ccccc1F)C(=O)Nc1cccc(S(=O)(=O)N2CCOCC2)c1 | 4.82% (inactive)
CCCCCCNC(=O)O[C@H]1CN(C(=O)OC(C)C)N(C(=O)OC(C)C)[C@@H]2CN(S(=O)(=O)c3ccc(C)cc3)C[C@]12O | -13.6% (inactive)
COc1ccccc1-c1n[nH]nc1C1=CC(=O)CC(C)(C)C1 | -8.69% (inactive)
Nc1nnn(CC(=O)N/N=C/c2ccc(O)cc2)n1 | -7.14% (inactive)
CSC1=NN(c2ccccc2)CN(c2ccccc2)N1C | 9.82% (inactive)
Cc1cccc(C(=O)NC2CCN(CC(=O)Nc3cccc(Cl)c3)CC2)c1 | -3.65% (inactive)
O=C(CCCN1C(=O)c2cccc3cccc(c23)C1=O)N1CCN(Cc2ccc3c(c2)OCO3)CC1 | 18.8% (active)
COc1ccc(-c2ccc3[nH]c4c(c3c2)CCN2C[C@H]3[C@H](C)ON(C)[C@H]3C[C@@H]42)cc1 | -1.96% (inactive)
COc1ccc(-c2ccc(CN3C(CC(C)C)C(=O)N(Cc4cn(CC5CCCCC5)nn4)CCS3(=O)=O)cc2)cn1 (stereo not drawn) | 5.33% (inactive)
C[C@@H]1Cn2cnc(C(=O)Nc3ccc(CNC(=O)OC(C)(C)C)cc3)c2C(=O)N1 | -0.19% (inactive)
Cc1[nH]c2ccccc2c1C(=O)C(=O)NCc1nnnn1-c1cccc(F)c1 | -2.65% (inactive)
COCOCCn1cc(CN2CCS(=O)(=O)N(Cc3ccc(-c4ccc(OC)cc4)cc3)C(CC(C)C)C2=O)nn1 (stereo not drawn) | -14.1% (inactive)
CC1(C)CC(=O)C=C(c2ccc(COC(=O)c3cc(F)cc(F)c3)cc2)C1=O | 4.64% (inactive)
Cn1c(=O)cc(OCCCC(=O)N2CCN(Cc3ccc4c(c3)OCO4)CC2)c2ccccc21 | -7.18% (inactive)
C[C@@H]1CN([C@H](C)CO)C(=O)CCCn2nncc2CO[C@@H]1CN(C)S(=O)(=O)c1cccc(C#N)c1 | 5.67% (inactive)
Nc1cccc(OCCCCCOc2cccc(N)c2)c1 | 5.43% (inactive)
C[C@@H]1CN([C@@H](C)CO)C(=O)CCCn2nncc2CO[C@@H]1CN(C)S(=O)(=O)c1ccc(-c2ccccc2)cc1 | 8.61% (inactive)
COc1ccc(CN2C(=O)C(CC(=O)NCc3cccc4ccccc34)CC(C(=O)N3CCOCC3)=C2C)cc1 (stereo not drawn) | 2.78% (inactive)
